# High-throughput results as filed in PubChem.
# DT40 TDP1 no CPT = qHTS for Inhibitors of human tyrosyl-DNA phosphodiesterase 1 (TDP1): qHTS in cells in absence of CPT | DT40 Tdp1-/- hTDP1 cells, no CPT, ATP luminescence, 48 h | Potency, µM (titrated, usually from 46.2 µM), most hits filed as inhibitors | AID 686978, 2013 | actives 15% (n = 420,000); note: nearly all actives have a fitted effect of over 55% in size
#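 Compound effects on proliferation are scored in DT40 Tdp1-/-;hTDP1 cells in the absence of CPT. ATP levels (CellTiter-Glo luminescence) are recorded after a ≥48 hr, 37 °C incubation.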
# PLK1 PBD inh = inhibitors of human PLK1 polo-box domain binding; Potency, µM, actives largely listed as inhibitors; AID 720504; actives 2.8% (n = 360,000); Plk1 PBD binding of FITC phosphopeptide, fluorescence polarization; P53350; note: series mostly up to about 57 µM; nearly all actives have a fitted effect of over 65% in size
# Target sequence (P53350 whole entry, looked up, the tested form may be a part): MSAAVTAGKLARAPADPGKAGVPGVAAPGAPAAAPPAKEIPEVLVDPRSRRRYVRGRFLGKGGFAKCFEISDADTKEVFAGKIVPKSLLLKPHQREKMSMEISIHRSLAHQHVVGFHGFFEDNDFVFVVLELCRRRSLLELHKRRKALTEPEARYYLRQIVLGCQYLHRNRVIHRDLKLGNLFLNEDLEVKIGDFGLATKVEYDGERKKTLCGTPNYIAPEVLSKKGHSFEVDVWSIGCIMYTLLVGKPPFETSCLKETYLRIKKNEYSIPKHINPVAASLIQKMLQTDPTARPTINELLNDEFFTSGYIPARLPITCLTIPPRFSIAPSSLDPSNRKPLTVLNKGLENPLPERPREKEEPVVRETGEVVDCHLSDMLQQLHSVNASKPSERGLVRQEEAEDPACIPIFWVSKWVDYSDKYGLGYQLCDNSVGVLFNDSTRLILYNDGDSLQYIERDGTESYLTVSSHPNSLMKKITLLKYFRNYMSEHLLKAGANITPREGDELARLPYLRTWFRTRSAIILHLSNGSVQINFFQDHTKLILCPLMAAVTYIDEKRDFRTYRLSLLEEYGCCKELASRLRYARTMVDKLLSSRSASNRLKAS
# VDR inh = inhibitors of human vitamin D receptor; P11473; VDR-SRC2-3 peptide fluorescence polarization, 2 h; Potency, µM, actives largely listed as inhibitors; actives 0.93% (n = 400,000); AID 504847
#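 Reagent solutions, kept cold and dark, are dispensed first; compounds are then pinned in at 23 nl, plates briefly spun, and incubated 2 h at ambient temperature. Inhibition of VDR–SRC2-3 peptide binding is read by fluorescence polarization.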
# TDP1 inh = TDP1 (human) enzyme inhibition | Q9NUW8 | recombinant TDP1, AlphaScreen DNA substrate cleavage | Potency, µM (doses to about 130 µM), most hits filed as inhibitors | actives 0.28% (n = 350,000); note: nearly all actives have a fitted effect of over 40% in size
#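 Signal: AlphaScreen proximity between streptavidin donor and anti-FITC acceptor beads on intact substrate. Reaction: Tdp1 1 nM, substrate 15 nM final, 5 min RT after 15 min compound preincubation.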
# KAT2A inh = blocks human GCN5L2 histone acetyltransferase | actives 0.21% (n = 390,000) | GCN5L2 HAT assay, ThioGlo1 CoA-SH fluorescence | Potency, µM (doses to about 58.9 µM), usual class: inhibitors
#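 Fluorescence readout, Ex340nm/Em540nm: ThioGlo1 (50uM final) reacts with free CoA thiol released as 20nM GCN5L2 acetylates H3(1-25) peptide (75uM) using acetyl-CoA (70uM). Compound and enzyme sat 15 min beforehand; 20 min room-temperature reaction.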
# TDP1 cell CPT = DT40-hTDP1 cell growth loss with CPT; chicken DT40 Tdp1-/-;hTDP1 cells + 20 nM CPT, ATP luminescence, 48 h; Potency, µM (highest dose often 46.2 µM), most hits filed as inhibitors; actives 12% (n = 420,000); AID 686979; note: nearly all actives have a fitted effect of over 55% in size
#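 Cell growth measured by CellTiter-Glo luminescence after a minimum 48 h, 37 C compound exposure with 20 nM CPT in Tdp1-knockout DT40 cells stably expressing hTDP1, seeded 400/well; qHTS titration format.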
# Numbers stand for hits; i = inactive; ? = inconclusive; nt = no result given; [ ] = dose if it differs, or a comment. This is a sample that favours compounds with a hit; in the whole collection about 18% have one here. Calls come from the whole dose curve; as a rule, active = well fitted curve in the direction sought with a large enough effect; inconclusive = small, poorly fitted or top-dose-only effect, or another doubt; inactive = no such curve, though single readings can be large; an effect the other way counts as inactive or inconclusive.
SMILES,DT40 TDP1 no CPT,PLK1 PBD inh,VDR inh,TDP1 inh,KAT2A inh,TDP1 cell CPT
CCOc1cc(-c2nc(-c3ccc(-c4ccc(C)cc4)nc3OC)no2)cc(OCC)c1OCC,?,nt,i,i,i,?
CCC(C)c1ccc(OCC(=O)Nc2cccc3ccc(C)nc23)cc1 (stereo unspecified),i,nt,i,i,i,?
CCc1nc(NCCCCCO)c2nnn(Cc3ccccc3F)c2n1,i,i,i,i,i,i
N#C/C(=C/c1ccc(-c2ccccc2[N+](=O)[O-])o1)C(N)=O,i,i,i,i,i,i
Cc1cc(Oc2cccc3c2S(=O)(=O)N(C2CCCC2)CC(COCc2ccccc2)O3)cc(C)c1C (stereo unspecified),16.4µM,i,i,nt,nt,23.1µM
CCCCCC(=O)N1C[C@@H](O)[C@H](n2cc(-c3ccc(F)cc3)nn2)C[C@@H]1c1ccccc1,10.3µM,i,nt,nt,nt,23.1µM
C=C1C(=O)[C@]23C[C@H]1CCC2[C@@]1(C)C(C[C@@H]3O)[C@](C)(C(=O)O)C[C@H](O)[C@@H]1O (stereo partly specified),i,i,nt,nt,nt,i
Cn1c(NCc2ccc(Cl)cc2)nc2ccccc21,14.6µM,i,i,i,i,?
COc1ccc([C@H]2C[C@H](n3cc(-c4ccc(F)cc4)nn3)[C@@H](O)CN2C(=O)C2CCCCC2)cc1,18.4µM,i,nt,nt,nt,?
C[N+]1(CC(=O)c2ccc(Cl)cc2)CCOCC1,i,nt,nt,nt,nt,i
COc1ccc(CN(C)c2ccc(-c3nc(C)no3)cc2[N+](=O)[O-])cc1,8.2µM,nt,i,i,i,10.3µM
C=CCn1c2ccccc2c2nnc(SCCCn3c(=O)[nH]c4ccccc43)nc21,13µM,i,i,i,i,?
O=C(CSc1nnc(-c2c[nH]c3ccccc23)o1)NCC1CCCO1 (stereo unspecified),i,i,i,i,i,i
NC(=S)NNc1ccnc2cc(Cl)ccc12,?,21.2µM,i,i,i,i
Cc1ccccc1NC(=O)CN1C(=O)S/C(=C\c2ccc(-c3cc(C(=O)O)ccc3C)o2)C1=O,i,i,i,nt,i,i
CC(C)(C)NC(=O)CCN(/N=C/c1ccncc1)C1=NS(=O)(=O)c2ccccc21,i,i,i,nt,i,i
Cc1nc2c(cc1C(=O)N/N=C/c1ccc([N+](=O)[O-])cc1)c(=O)n(C)c(=O)n2C,i,i,i,i,i,i
COc1ccc2cc(C(=O)C3CCCN(C(=O)c4ccnn4C)C3)ccc2c1 (stereo unspecified),15µM,i,i,i,i,26µM
Cc1noc(C)c1-c1cc(NC2CCNCC2)ncn1,?,nt,i,nt,i,?
COC(=O)c1ccc2c(=O)n(CCCCCC(=O)NCCc3ccc(Cl)cc3)c(=O)[nH]c2c1,?,nt,i,i,i,i
COc1ccc(C(=O)CSc2nnc(-c3cc4ccccc4cc3O)n2Cc2ccco2)cc1,?,i,i,i,i,21µM
COc1cc(F)c(S(=O)(=O)N2CCOc3ccccc32)cc1OC,i,i,i,nt,i,?
COc1ccccc1C(=O)Nc1ccc(C(=O)OCc2cc(=O)n3c4c(sc3n2)CCCC4)cc1,?,nt,i,i,i,?
O=C(CN1C(=O)NC2(CCCC2)C1=O)N1CCN(c2ccc(C(F)(F)F)cc2[N+](=O)[O-])CC1,8.2µM,i,i,nt,nt,13µM
COc1c(O)cc2oc(-c3ccc(O)cc3)cc(=O)c2c1O,?,i,i,i,i,29.1µM
SMILES,DT40 TDP1 no CPT,PLK1 PBD inh,VDR inh,TDP1 inh,KAT2A inh,TDP1 cell CPT
OCCN1CCN(C(=S)c2ccc(Cl)cc2)CC1,i,6.7µM,?,i,i,i
COc1ccc(C(=O)NC2CCCCCCC2)cc1OC,i,i,i,nt,nt,i
CNC(=O)c1ccc2nc(-c3ccco3)c(-c3ccco3)nc2c1,?,nt,?,11.2µM,nt,20µM
C=C1SC(=Nc2c(C)cc(C)cc2C)N(C(=O)c2sc3ccccc3c2Cl)C12CCCCC2,21µM,i,i,i,i,?
O=C1CC(N2CCN(Cc3ccc4c(c3)OCO4)CC2)C(=O)N1CCc1ccccc1 (stereo unspecified),?,i,i,i,i,13µM
CCn1nc(NC(=O)c2ccccn2)c2cc3cccc(C)c3nc21,18.4µM,i,i,i,i,?
COc1cc(C)ccc1OCCSc1nc2ccc(NC(=O)c3ccco3)cc2s1,10µM,nt,i,i,i,23µM
COc1ccc(-n2cc3c(c2-c2cccc(Br)c2)c(=O)n(C)c(=O)n3C)cc1OC,13µM,nt,i,i,i,21µM
CC(Nc1c([N+](=O)[O-])c(=O)oc2ccccc12)C(Cl)c1ccccc1 (stereo unspecified),23.1µM,i,i,i,i,?
COc1ccc(CCNC(=O)c2cc(S(=O)(=O)N(C)c3ccccc3)ccc2Cl)cc1,7.3µM,15µM,?,i,i,18µM
CN1CCC(CN2c3ccccc3Sc3ccccc32)C1 (stereo unspecified),12µM,nt,nt,nt,nt,19µM
COc1ccc(CN=Cc2[nH]c3ccc(Br)c(Cl)c3c2O)cc1,?,?,?,i,i,?
N#C/C(=C\c1ccc(-c2ccc(C(=O)O)cc2)o1)c1nc2ccccc2[nH]1,?,i,i,i[12.3 µM],i,?
CC1C(=O)CCC1(C(=O)O)c1ccccc1 (stereo unspecified),?,23.8µM,i,i,i,?
Cc1cccc(-c2nc3cc(NC(=O)Cc4ccc(Cl)cc4)ccc3o2)c1,10.3µM,nt,i,i[12.3 µM],i,16.4µM
COc1ccc(Cl)cc1NC(=O)C1CCCN(S(=O)(=O)c2cccc3nonc23)C1 (stereo unspecified),?,i,i,i,i,?
Cc1cc2c(cc1C)C(c1ccccc1F)CC(=O)N2 (stereo unspecified),?,i,i,nt,i,?
O=C(CCS(=O)(=O)c1ccc(Br)cc1)NCCc1ccccc1,i,30µM,i,nt,i,i
CC(C)(C)c1ccc(/C=C(\C#N)C(=O)NC2CC2)cc1,?,i,?,nt,nt,i
COc1ccc(N=NC2C(=O)N(c3ccccc3)N=C2C)cc1 (stereo unspecified),i,i,i,nt,i,i
CCCN(c1ccccc1C(=O)O)S(=O)(=O)c1ccc2c(c1)n(C)c(=O)n2C,i,i,i,nt,i,i
